High-throughput results as filed in PubChem BioAssay.
miR122 inh: miR-122 sensor activation; Huh7 psiCHECK-miR122 Renilla luciferase sensor, 48 h; activation, % at 12.5 µM; 340,000 compounds, 0.14% hits;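 active = mean activation of 30% or more, with every replicate also reaching 30%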;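 also: 0% = median of neutral control wells and 100% = median of positive control wells; higher luciferase signal means stronger suppression of miR-122 activity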
An asterisk follows results filed as active. Only a selection was taken, and hits are over-represented in it overall.

SMILES	miR122 inh
CCCCn1nnnc1C(c1cccc(OC)c1OC)N1CCC2(CC1)C(=O)NCN2c1ccccc1 (configuration not stated)	-92
COc1ccc(-c2ccc3c(c2)CN(C(=S)NCCc2ccccc2)Cc2cnnn2-3)cc1	-119
Cc1ccc(C(=O)Nc2ccc(Cl)cc2C(=O)c2ccccc2)cc1	-114
CC(=O)OC1(Cc2ccccc2)CN2CCC1c1ccccc12 (configuration not stated)	36*
O=c1cc(C2CCNCC2)[nH][nH]1	-156
C[C@@H]1O[C@@H](O[C@H]2C[C@@H](O)[C@]3(CO)[C@H]4[C@H](O)C[C@]5(C)[C@@H](C6COC(=O)C6)CC[C@]5(O)[C@@H]4CC[C@]3(O)C2)[C@H](O)[C@H](O)[C@H]1O (some centres not stated)	-114
CCN(CC)S(=O)(=O)c1ccc(C)c(NCC(=O)Nc2ccc(C#N)c(Cl)c2)c1	-119
O=C1NC(=O)N(CCC2=CCCCC2)C(=O)/C1=C\c1cccs1	33*
O=P(Nc1ccccc1)(Nc1ccccc1)Oc1ccc(Cl)cc1	-322
O=C1NC(=O)C(CCc2ccncc2)(Cc2cccc(Cl)c2Cl)C(=O)N1c1ccc(Br)cc1 (configuration not stated)	-491
